Source: PubChem BioAssay (National Center for Advancing Translational Sciences (NCATS))
Hits are enriched below; roughly 8% of the tested compounds scored in any of these assays.
Lassa entry inh: qHTS for Inhibitors of binding or entry into cells for Lassa Virus | Lassa virus pseudotype entry inhibition, cell reporter | Potency, µM (series often up to 37.9 µM), without a hit: at the top dose activity change, negative = inhibition, actives largely listed as inhibitors | actives 1.2% (n = 300,000) | AID 540256, 2011; calls by dose curve; tested in HEK293 cells; also: potency is read from the fitted curve at half-maximal effect; % is scaled to controls: 0 for no effect and ±100 for the full control effect; nearly all actives have a fitted effect of over 50% in size
SARS PLP yeast: qHTS of Yeast-based Assay for SARS-CoV PLP; AID 485353, 2010; actives 0.19% (n = 330,000); S. cerevisiae expressing SARS-CoV PLpro, growth rescue; Potency, µM (doses to about 32.9 µM), for inactives: at the highest dose activity, positive = growth rescue, hits mostly activators; calls by dose curve; also: potency is read from the fitted curve at half-maximal effect; 0% is about no effect; nearly all actives have a fitted effect of over 55% in size
HCV inhibitor: qHTS Assay for Inhibitors of Hepatitis C Virus (HCV); Huh7.5.1 HCVcc-Cre infection, luciferase reporter, 44 h; Potency, µM (series often up to 41.8 µM), without a hit: at the highest dose activity change, negative = inhibition, usual class: inhibitors; AID 651820, 2012; actives 3.4% (n = 340,000); active = well fitted inhibition curve with a large enough effect; inconclusive = small, poorly fitted or top-dose-only effect, or another doubt; inactive = no such curve, though single readings can be large or run the other way; also: potency is read from the fitted curve at half-maximal effect; % is scaled to controls: 0 for no effect and ±100 for the full control effect
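Cells seeded at 1,000/well and cultured 4 h, then compounds added followed by HCVcc-Cre virus (~0.5 moi). After 44 h further culture, luciferase substrate was added, plates held 15 min at room temperature, and luminescence read for 15 sec.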
Marburg entry inh: qHTS for inhibitors of binding or entry into cells for Marburg Virus | Potency, µM (titrated, usually from 37.8 µM), for the others: at the top dose activity change, negative = inhibition, actives largely listed as inhibitors | Marburg virus pseudotyped entry inhibition, cell reporter | actives 1.8% (n = 300,000); calls by dose curve; tested in HEK293 cells; also: potency is read from the fitted curve at half-maximal effect; % is scaled to controls: 0 for no effect and ±100 for the full control effect
FMDV antiviral: High Throughput Screening for Foot and Mouth Disease Virus Antivirals; FMDV antiviral cell-based qHTS; Potency, µM (doses to about 57.9 µM), for the others: at the top dose activity change, negative = inhibition, actives largely listed as inhibitors; actives 1.2% (n = 410,000); calls by dose curve; tested in HEK293T cells; also: read-out not given here; potency is read from the fitted curve at half-maximal effect; % is scaled to controls: 0 for no effect and ±100 for the full control effect; nearly all actives have a fitted effect of over 45% in size
HCMV antiviral: qHTS Assay for inhibitors of the human cytomegalovirus (HCMV) | AID 1259415, 2018 | HFF cells, HCMV-luciferase reporter, 72 h; stronger effect = lower value | actives 4.5% (n = 410,000) | activity change, negative = inhibition, % at 57.5 µM; in the data active = activity change below about -60%; inconclusive = no clear call, values can overlap the other calls; inactive = above about -39%; also: % is scaled to controls: 0 for no effect and ±100 for the full control effect
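Luciferase read-out from HCMV-luciferase-infected HFFs (MOI 1 PFU/cell) 72 h post infection at 37C; compounds added after 16 h cell attachment; activity normalized between buffer-only basal and Salinomycin (10uM) inhibitor controls.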
* hit, by the source's call; u = inconclusive; x = no result given; [ ] = remark or other dose.

SMILES | Lassa entry inh | SARS PLP yeast | HCV inhibitor | Marburg entry inh | FMDV antiviral | HCMV antiviral
COc1cc([C@@H]2Nc3c(F)cccc3[C@@H]3C=CC[C@@H]32)cc(Br)c1OC | u | x | x | 9.6%[46.1 µM] | -16.2% | 5.0
CCN(CC)CCNc1ncnc2c1sc1nc(N3CCOCC3)c3c(c12)CCCC3 | u | 1.1% | u | u | 2.9% | -10.2
FC(F)(F)c1cnc(NNC(=S)Nc2ccccc2Cl)c(Cl)c1 | u | -27.3% | u | u | 10µM* | -100.1*
Cc1cc(C)c(S(=O)(=O)N2CCC(N3CCN(Cc4ccc(F)cc4)C(=O)C3=O)CC2)c(C)c1 | -4.2%[46.1 µM] | x | x | x | -1.4% | 4.9
NC(N)=N/N=C/c1cn(-c2ccccc2)nc1-c1cccs1 | u | 1.2% | u | 23.1µM* | u | -97.7*
NC(=O)N/N=C\c1cc(Br)ccc1O | 18.4% | 10.3% | 16.8% | 1.8% | -0.4% | 19.4
CCCc1cc(C(=O)N/N=C/c2ccc(CC)s2)c2ccccc2n1 | -8.6% | 1.1% | u | u | u | 5.1
COc1cc(OC)c2c(-c3cccc(-c4ccc(O)cc4)c3)cc(=O)oc2c1 | x | 1.5% | u | x | u | -13.7
CCN(CC)S(=O)(=O)c1ccc(N2C(=O)CC2(/C=C/c2ccccc2)C(=O)NC2CCCC2)cc1 (stereo not given) | u | 0.1% | 8.2% | u | -15.5% | -31.7
Cc1ccc(C)c(N2CCN(S(=O)(=O)c3ccc4c(c3)CCCN4C(=O)C3CCC3)CC2)c1 | -28.1%[46.1 µM] | x | x | x | u | -8.7
CCc1nc(N2CCN(C(=O)c3ccccc3)CC2)c(C#N)c2c1COC(C)(C)C2 | u | -0.8% | u | u | u | -62.1*
COc1ccc(-c2cc(C(F)(F)F)nc(SCC(=O)NCc3ccc(OC)c(OC)c3)n2)cc1 | 11.9%[46.1 µM] | x | x | 3.8%[46.1 µM] | -20.2% | -18.6
CCC(C)NC(=O)CCCc1nnc2n(CC(C)C)c(=O)c3sccc3n12 (stereo not given) | 19.4%[46.1 µM] | x | x | x | -3.4% | u
CN(Cc1ccccc1)C(=O)COC(=O)C1CCN(S(=O)(=O)c2ccc(Cl)c(C(F)(F)F)c2)CC1 | 6.0% | -4.0% | -1.6%[8.37 µM] | -17.9%[46.1 µM] | -21.1% | -65.9*
Cc1ccc(NC(=O)c2cc(NC(=O)c3ccco3)ccc2N2CCOCC2)cc1 | u | -2.0% | 12.6µM* | -12.2% | 4.4% | 8.7
CCc1ccc(C(=O)COC(=O)c2n[nH]c3ccccc23)cc1 | u | -1.2% | -18.6% | -24.3% | -9.0% | -65.2*
CCC(C)NCCOCCOc1ccccc1-c1ccccc1 (stereo not given) | u | 6.2% | 12.6µM* | u | -11.3% | -23.4
CC(C)(C)c1cc(CCC(=O)Nc2ccncc2)cc(C(C)(C)C)c1O | x | x | u | x | -6.7% | -63.3*
Cc1cnc(-n2ncc(C(=O)N(C)C3CCOC3)c2C)nc1-c1ccc(F)cc1 (stereo not given) | x | x | x | x | 25.7% | x
Cc1ccc(-c2csc(NC(=O)C3=COCCO3)n2)cc1 | -26.7% | -63.3% | u | u | -16.1% | 42.3
O=c1oc2cc(O)ccc2cc1-c1ccc2c(c1)OCCO2 | x | x | x | x | -6.0% | x
c1ccc2[nH]c(-c3cscn3)nc2c1 | 27.3% | -9.4% | -11.8%[8.37 µM] | 22.3% | 27.4% | -89.5*
CCOC(=O)Cc1csc(NC(=S)NC(=O)c2ccccc2)n1 | 0.5% | -7.6% | -9.1% | 7.4% | 0.0% | -65.1*
COc1ccc([N+](=O)[O-])cc1Nc1ncnc2ccccc12 | -1.2% | -0.5% | u | -4.6% | -16.4% | -61.9*
COc1cc(NC(=O)C23CC4CC(C2)CC(n2cnc([N+](=O)[O-])n2)(C4)C3)cc(OC)c1 | -11.1% | 15.6% | -6.7% | 2.51µM* | -14.8% | -1.7
CCC(=O)Nc1cccc(-c2nc3ncccc3o2)c1C | x | -2.0% | 7.3% | x | -20.1% | -3.7
CN(c1ccccc1C(=O)O)S(C)(=O)=O | -15.9% | -1.4% | 7.0% | -33.6% | -2.2% | -0.9
COc1ccc(/C=N/Nc2nc(-c3cccc(S(=O)(=O)N4CCCC4)c3)cs2)cc1OC | -9.0% | 18.9% | 10µM* | u | u | u
Cc1ccc2c(=O)cc(C(=O)Nc3c(C(=O)c4ccc(F)cc4)oc4ccccc34)oc2c1C | 13.2%[46.1 µM] | x | x | 2.4%[46.1 µM] | -16.3% | 0.7
